From ChEMBL document CHEMBL3988442, “University of Dundee, Small-Polar-MMV Screening Library” (2021)
In all, about 48,000 compounds went through this assay and about 13,000 (27%) showed an effect of 50% or more. Some of the results follow.

What follows are molecules tested on Wolbachia pipientis (assay: Anti-Wolbachia Cell-Based Screen). Settings: 5 µM.
Format: functional
Design: scale not given: in the data most compounds retested in dose-response had high values

Compound | Percent Effect [%]
CN(CCS(=O)(=O)c1cc(Cl)ccc1Cl)CC(N)=O | 6.108
Cc1ccc(-c2nc(CC(=O)NCC3CCCOC3)cs2)o1 (configuration not stated) | 16.72
Cc1ccc(-c2n[nH]cc2CNCC2CCc3nnc(C)n3C2)cc1 (configuration not stated) | -17.97
CCS(=O)(=O)N1CC[C@@H]2[C@H](COCC3CC3)CN(C)C(=O)[C@@H]2CC1 | 34.67
COc1c(NC(=O)C(C)CCOc2ccccc2)c(C)nn1C (configuration not stated) | -7.796
CN1CCC(N2CCC(C(=O)N(C)C)CC2)CC1.O=C(O)C(F)(F)F.O=C(O)C(F)(F)F | 107.5
COc1ccc(C(=O)NS(=O)(=O)c2ccc(C#N)cc2C(F)(F)F)cc1 | -4.886
O=C(C1CC=CC1)N1Cc2nccn2CC(CN2CCCC2)C1 (configuration not stated) | 16.54
Nc1cc(C(=O)N2CCC(Oc3cccc(C(F)(F)F)c3)CC2)ccn1 | 0.5907
OC1CCN(Cc2cc3c(cc2Br)OCCO3)CC1 | 23.9
O=C(C1CN(c2ncc(F)cn2)CC12CCOCC2)N1CCOCC1 (configuration not stated) | -0.101
CCNC(=O)[C@@H]1C[C@H](N)CN1c1cc(C(F)(F)F)nc(N2CCCC2)n1 | -17.39
CCN(Cc1cccc(Cl)c1)Cn1nc(C)c2c(C)onc2c1=O | 4.514
Cc1nonc1OCCNc1ncnc2sc3c(c12)CCNC3 | -7.187
O=C(Cc1ccc2c(c1)OCCCO2)Nc1nnn[nH]1 | 102.7
CCN(Cc1noc(CC(C)C)n1)Cc1cccc(F)c1O | 21.71
CCOCCC(=O)N(C)CC1Cc2ccccc2CN1C (configuration not stated) | 13.82
COc1nccnc1-c1cccc(-c2ccn(CC3COCCO3)n2)c1 (configuration not stated) | -15.38
CCOc1ncccc1NC(=O)NC1CCN(C(=O)C2CC2)CC1 | 105.1
CNC(=O)C(C)CNC(=O)c1coc(COc2cccc(F)c2F)n1 (configuration not stated) | -14.56
Cc1c(Cl)cccc1S(=O)(=O)NCC(O)c1cccn1C (configuration not stated) | 9.208
CCn1ccnc1CNCC(c1ccc(C)s1)N1CCOCC1 (configuration not stated) | 53.4
Cc1ncnc(N2CCN(C(=O)C3CC4(CCNCC4)CN3)CC2)c1C (configuration not stated) | -0.6445
CCCC1CN(CCOC)C(=O)c2cccnc2O1 (configuration not stated) | 110.6
CC(C)N1CCC(N2CCC(C(=O)N(C)C)CC2)CC1.O=C(O)C(F)(F)F.O=C(O)C(F)(F)F | 105.3
Cc1cccc2cc(CN3CCC(O)(CN4CCCC4)CC3)c(=O)[nH]c12 | -13.98

Compound | Percent Effect [%]
CC(C)N1CCOCC2(CCN(c3cnccn3)CC2)C1.O=C(O)C(F)(F)F | -21.42
NC(=O)Cc1ccc(OCc2noc(C(=O)N3CCCC3)n2)cc1 | 130.8
CN1CCC(c2cccc(Cc3ccc(C(F)(F)F)cc3)n2)CC1 | 90.57
Cc1ccc(C(N)=O)c(N2C[C@H]3OC(=O)N(C4CCCC4)[C@H]3C2)n1 | 112.7
CN(C)C(=O)COCc1cncc2c1CCN(Cc1nccn1C)C2 | -3.709
CC(C)c1cc(C(=O)N(Cc2ccncc2)CC2CCCO2)no1 (configuration not stated) | 4.129
COCCCNc1c(-c2ccccc2)c(=O)c1=O | 111.1
CC(O)c1cn(CC2CCN(C(=O)c3cscn3)CC2)nn1 (configuration not stated) | -31.81
CC(=O)N(Cc1noc(C2CC2)n1)C1CCN(Cc2cc(C)on2)C1 (configuration not stated) | 124.1
CC(CCc1ccccc1)NC(=O)CNCCCN(C)C.O=C(O)C(=O)O (configuration not stated) | -3.27
Cc1cccc(C(C)(C)CNc2cn[nH]c(=O)c2Cl)c1 | 26.78
O=C(O)[C@@H]1CCN(C(=O)Cc2ccccn2)[C@@H]1c1ccc(F)cc1 | 124
Cc1nc(-c2cccc(C(=O)O)c2)cc(C2CCN(C(C)C)C2)n1 (configuration not stated) | -0.6305
CC(=O)N1CCN(c2ccc(Cl)nn2)C(=O)C1 | 106.1
O=C(O)c1cc(S(=O)(=O)N2CCOc3ccccc32)ccc1F | 8.076
O=C(OCc1ccccc1)N1CC[C@H]2CC(CO)O[C@@H]2C1 (some centres not stated) | -8.669
CC(C)C1=NOC(c2nc(-c3cccc(Cl)c3)no2)C1 (configuration not stated) | -9.721
CCc1ncc(C(=O)N(C)CCc2nc3cc(OC)ccc3[nH]2)cn1 | 4.765
Cc1ccsc1CN1C[C@@H]2COC[C@]2(CNC(=O)c2ccco2)C1.O=C(O)C(F)(F)F | -18.71
O=C1CCOC[C@]2(CN(Cc3ccccc3)C[C@H]2c2ccccc2)N1 | 85.32
COc1ccccc1CN1C(=O)O[C@@H]2CN(c3nc(C)cc(C)n3)C[C@@H]21 | -8.092
Cc1ccc(S(=O)(=O)N2CCOc3ccccc32)cc1C(N)=O | 5.411
COCCN1CCC(CNC(=O)C2(S(C)(=O)=O)CCCC2)CC1 | -5.804
O=C(Cc1ccc(F)cc1)NCCNc1cc(N2CCCC2)ncn1 | 80.33
CCCC(C)NCc1cccnc1N1CCN(c2ccccn2)CC1 (configuration not stated) | 8.499
Cn1cccc1CN1CCC2(CC1)CN(c1ncccn1)CCO2.O=C(O)C(F)(F)F | 0.2482
